Each structure is given as a SMILES string. Where “and” joins values, the source holds several entries; their conditions need not be identical. Identical values can stand only once. Inconclusive results are not listed. Calls of active or inactive are those of the source. The call rests on the fitted dose curve; in most records, active means well fitted curve in the direction sought with a large enough effect; inconclusive means small, poorly fitted or top-dose-only effect, or another doubt; inactive means no such curve, though single readings can be large; an effect the other way counts as inactive or inconclusive.
On the % scale 0 is the no-effect control and ±100 the full control effect; potency means the concentration at half of the fitted maximal effect.

Chain of Cytochrome P450 3A7 (Homo sapiens) (P24462 whole entry, looked up): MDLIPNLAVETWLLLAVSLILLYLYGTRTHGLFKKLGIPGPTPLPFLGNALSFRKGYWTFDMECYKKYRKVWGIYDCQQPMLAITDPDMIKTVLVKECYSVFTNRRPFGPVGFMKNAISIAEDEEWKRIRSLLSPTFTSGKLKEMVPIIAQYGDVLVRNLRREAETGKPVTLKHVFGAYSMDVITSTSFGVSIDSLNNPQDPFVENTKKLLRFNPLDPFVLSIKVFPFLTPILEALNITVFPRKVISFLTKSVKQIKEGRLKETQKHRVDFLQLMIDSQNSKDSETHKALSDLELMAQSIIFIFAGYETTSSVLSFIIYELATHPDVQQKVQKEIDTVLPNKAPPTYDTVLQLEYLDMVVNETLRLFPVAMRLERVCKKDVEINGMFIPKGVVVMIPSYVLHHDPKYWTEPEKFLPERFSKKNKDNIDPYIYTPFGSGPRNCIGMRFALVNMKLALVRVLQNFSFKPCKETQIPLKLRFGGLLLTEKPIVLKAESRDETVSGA

The first assay addresses Cytochrome P450 3A7 (Homo sapiens) (UniProt P24462). In words: Cytochrome P450 family 3 subfamily A member 7 (CYP3A7) small molecule antagonists: luciferase biochemical qHTS assay (AID 1963596). Further: nearly all actives have a fitted effect of over 40% in size. Conditions: P450-Glo CYP3A7 enzyme luminescence, 1 h; series mostly up to 57.4 µM; activity change, negative = inhibition: at the top concentration. An outline of the steps:
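Enzyme-substrate mix + cpd (DMSO), 10 min RT; + NADPH regen system, 1 h RT; + luciferin detection reagent, 20 min RT; luminescence read. Proluciferin substrate, P450-Glo format, 1536-well qHTS.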
As for `Cc1cccc(C(=O)O)c1O`, the “activity change, negative = inhibition” value is 1.62% (inactive).

As for `NCCNC(=O)c1ccc(Cl)cn1`, the “activity change, negative = inhibition” value was -1.56% (inactive).

As to `NC(=O)NC1N=C([O][Al])NC1=O` (stereo not given), the Potency is 12.3 µM (active).

Regarding `NC(=O)c1ncn([C@@H]2O[C@H](CO)[C@@H](O)[C@H]2O)n1`, the “activity change, negative = inhibition” value is -3.13% (inactive).

For `CC(=O)N[C@H]1[C@H]([C@H](O)[C@H](O)CO)OC(C(=O)O)=C[C@@H]1N=C(N)N`, the “activity change, negative = inhibition” value is 18.6% (inactive).

`O=C(Oc1ccccc1)c1cccc(C(=O)Oc2ccccc2)c1`: the “activity change, negative = inhibition” value is -1.41% [at 115 µM] (inactive).

Turning to `CCCC(=O)O[C@]1(C(=O)COC(=O)CC)CC[C@H]2[C@@H]3CCC4=CC(=O)CC[C@]4(C)[C@H]3[C@@H](O)C[C@@]21C`, the “activity change, negative = inhibition” value was 25.5% [at 23.9 µM] (inactive).

In the case of `Cc1ccc(C(C)C)c(O)c1`, the “activity change, negative = inhibition” value is -10.4% (inactive).

For the compound `Cc1c(C(N)=O)cc([N+](=O)[O-])cc1[N+](=O)[O-]`, the “activity change, negative = inhibition” value is -6.76% (inactive).

In the case of `COc1ccccc1OCC1CNC(=O)O1` (stereo not given), the “activity change, negative = inhibition” value is 0.281% (inactive).

Regarding `NS(=O)(=O)c1ccc(N2CCCCS2(=O)=O)cc1`, the “activity change, negative = inhibition” value was -22.3% (inactive).

As to `O=C1c2cccc3c2[C@H](CCC3)CN1[C@@H]1CN2CCC1CC2`, the “activity change, negative = inhibition” value is 4.6% (inactive).

Turning to `COC(=O)N[C@@H](C)CNc1nccc(-c2cn(C(C)C)nc2-c2cc(Cl)cc(NS(C)(=O)=O)c2F)n1`, the “activity change, negative = inhibition” value was 18.5% (inactive).

As for `O=[N+]([O-])c1nccn1CO[C@@H](CO)[C@H](O)CO`, the “activity change, negative = inhibition” value was -6.18% (inactive).

`CC(=O)OCC(=O)[C@@]1(OC(C)=O)[C@@H](C)C[C@H]2[C@@H]3C[C@H](F)C4=CC(=O)C=C[C@]4(C)[C@@]3(F)[C@@H](O)C[C@@]21C`: the “activity change, negative = inhibition” value is 46.5% (inactive).

Turning to `CNCCc1ccccn1`, the “activity change, negative = inhibition” value was -1.85% (inactive).

As to `C[C@H](CN1CCCC1)C(=O)c1ccc(C(F)(F)F)cc1`, the “activity change, negative = inhibition” value is 1.26% (inactive).

On to `CC1(C)S[C@@H]2[C@H](NC(=O)C(c3ccccc3)S(=O)(=O)O)C(=O)N2[C@H]1C(=O)O` (stereo not given in full), for which the “activity change, negative = inhibition” value is 1.94% (inactive).

On to `O=C(O)P(=O)(O)O`, for which the “activity change, negative = inhibition” value was 1.75% (inactive).

In the case of `Cc1ccc(NC(=O)Nc2cc(C(F)(F)F)ccc2F)cc1Nc1ccc2c(c1)NC(=O)/C2=C\c1ccc[nH]1`, the “activity change, negative = inhibition” value was 0% (inactive).

For the compound `COC(=O)c1cc(Cl)ccc1NS(=O)(=O)C(F)(F)F`, the “activity change, negative = inhibition” value was -0.308% (inactive).

Turning to `Brc1ccccc1-c1ccccc1`, the “activity change, negative = inhibition” value is -6.06% [at 115 µM] (inactive).

Turning to `O=C(CCCCC(=O)Nc1c(I)cc(I)c(C(=O)O)c1I)Nc1c(I)cc(I)c(C(=O)O)c1I`, the “activity change, negative = inhibition” value was -7.31% (inactive).

Take `CCN1CCC[C@H]1CNC(=O)c1c(O)c(Cl)cc(Cl)c1OC`: the “activity change, negative = inhibition” value was -9.74% (inactive).

On to `C=CCN1C[C@H](C(=O)N(CCCN(C)C)C(=O)NCC)C[C@@H]2c3cccc4[nH]cc(c34)C[C@H]21`, for which the “activity change, negative = inhibition” value was -16.7% (inactive).

For the compound `OC[C@]1(O)OC[C@@H](O)[C@H](O)[C@@H]1O`, the “activity change, negative = inhibition” value was -6.16% (inactive).

Take `NC(=O)N[C@@H](CCC(=O)O)C(=O)O`: the “activity change, negative = inhibition” value was -15.2% (inactive).

`Oc1c(Br)cc(Br)c2cccnc12`: the “activity change, negative = inhibition” value was -6.4% (inactive).

`OC[C@H]1O[C@@H](Oc2ccc(O)cc2)[C@H](O)[C@@H](O)[C@@H]1O`: the “activity change, negative = inhibition” value is -12.1% (inactive).

On to `CC1CCc2cc(F)cc3c(=O)c(C(=O)O)cn1c23` (stereo not given), for which the “activity change, negative = inhibition” value was -25.5% (inactive).

On to `CC(C)(Oc1ccc(Cl)cc1)C(=O)O`, for which the Potency entry is “inactive”.

`C[C@@H]1CCN(C(=O)N2CCCC2)C[C@@H]1N(C)c1ncnc2[nH]ccc12`: the “activity change, negative = inhibition” value is 0% (inactive).

Turning to `CCCCCCCCCCCCCCC[C@H](O)[C@@H](N)CO`, the “activity change, negative = inhibition” value is -21.5% (inactive).

Turning to `O=C(O)Cc1ccc2c(c1)C(=O)c1ccccc1CO2`, the “activity change, negative = inhibition” value is 0.764% (inactive).

Regarding `O=C(O)CCc1nc2ccccc2[nH]1`, the “activity change, negative = inhibition” value is 1.78% (inactive).

For the compound `CCN(CC)C(=O)C1CN2CCc3cc(OC)c(OC)cc3C2CC1OC(C)=O` (stereo not given), the “activity change, negative = inhibition” value is -17.6% (inactive).

In the case of `CCOC(=O)c1ccc(O)cc1`, the “activity change, negative = inhibition” value was -4.79% (inactive).

Regarding `CCOC(N)=O`, the “activity change, negative = inhibition” value is -0.648% (inactive).

With `NC(=O)CC[C@@H]1NC(=O)[C@H](Cc2ccccc2)NC(=O)[C@H](Cc2ccc(O)cc2)NC(=O)CCSSC[C@@H](C(=O)N2CCC[C@H]2C(=O)N[C@@H](CCCN=C(N)N)C(=O)NCC(N)=O)NC(=O)[C@H](CC(N)=O)NC1=O`, the “activity change, negative = inhibition” value is -20.2% (inactive).

As for `O=c1[nH]c(=O)n([C@H]2O[C@H](CO)[C@@H](O)[C@@H]2O)cc1/C=C\Br`, the “activity change, negative = inhibition” value is -7.65% (inactive).

System in a further assay: not listed separately
In words: Cellular viability qHTS for adrenocortical cancer (ACC) cell line SW-13 (AID 1963989). Further: nearly all actives have a fitted effect of over 65% in size.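 On activity (max response): cells grown in serum-free medium with ITS supplement.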 Conditions: SW-13 ACC cells viability, CellTiter-Glo, 48 h; activity (max response): active compounds read low. An outline of the steps:
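Here, serum-free SW-13 cultures were dosed up to 46 uM. Following 48 h, ATP-dependent luminescence (CellTiter-Glo) reported viable cells, and logistic modeling produced IC50 values.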
Background: qHTS replaces the single test concentration by a dilution series.
Turning to `Cc1cccc(C(=O)O)c1O`, the activity (max response) was 14.1% (inactive).

As to `NCCNC(=O)c1ccc(Cl)cn1`, the activity (max response) is -2.26% (inactive).

As for `NC(=O)NC1N=C([O][Al])NC1=O` (stereo not given), the activity (max response) is -0.662% (inactive).

In the case of `NC(=O)c1ncn([C@@H]2O[C@H](CO)[C@@H](O)[C@H]2O)n1`, the activity (max response) was -0.314% (inactive) and -2.41% (inactive).

Consider `CC(=O)N[C@H]1[C@H]([C@H](O)[C@H](O)CO)OC(C(=O)O)=C[C@@H]1N=C(N)N`, for which the activity (max response) was -7.79% (inactive).

For `O=C(Oc1ccccc1)c1cccc(C(=O)Oc2ccccc2)c1`, the activity (max response) is -1.98% (inactive).

Regarding `CCCC(=O)O[C@]1(C(=O)COC(=O)CC)CC[C@H]2[C@@H]3CCC4=CC(=O)CC[C@]4(C)[C@H]3[C@@H](O)C[C@@]21C`, the activity (max response) was 8.42% (inactive).

For the compound `Cc1ccc(C(C)C)c(O)c1`, the activity (max response) was 10.4% (inactive).

In the case of `Cc1c(C(N)=O)cc([N+](=O)[O-])cc1[N+](=O)[O-]`, the activity (max response) is -7.83% (inactive).

For `COc1ccccc1OCC1CNC(=O)O1` (stereo not given), the activity (max response) was 12.9% (inactive).

On to `NS(=O)(=O)c1ccc(N2CCCCS2(=O)=O)cc1`, for which the activity (max response) was 16.4% (inactive).

In the case of `O=C1c2cccc3c2[C@H](CCC3)CN1[C@@H]1CN2CCC1CC2`, the activity (max response) was -4.45% (inactive).

`COC(=O)N[C@@H](C)CNc1nccc(-c2cn(C(C)C)nc2-c2cc(Cl)cc(NS(C)(=O)=O)c2F)n1`: the activity (max response) is -16% (inactive).

Take `O=[N+]([O-])c1nccn1CO[C@@H](CO)[C@H](O)CO`: the activity (max response) was -4.12% (inactive).

For `CC(=O)OCC(=O)[C@@]1(OC(C)=O)[C@@H](C)C[C@H]2[C@@H]3C[C@H](F)C4=CC(=O)C=C[C@]4(C)[C@@]3(F)[C@@H](O)C[C@@]21C`, the activity (max response) is 3.57% (inactive).

As for `CNCCc1ccccn1`, the activity (max response) was 13.5% (inactive).

Turning to `C[C@H](CN1CCCC1)C(=O)c1ccc(C(F)(F)F)cc1`, the activity (max response) is -1.72% (inactive).

As to `CC1(C)S[C@@H]2[C@H](NC(=O)C(c3ccccc3)S(=O)(=O)O)C(=O)N2[C@H]1C(=O)O` (stereo not given in full), the activity (max response) is 8.35% (inactive).

As for `O=C(O)P(=O)(O)O`, the activity (max response) is 10.2% (inactive).

Consider `Cc1ccc(NC(=O)Nc2cc(C(F)(F)F)ccc2F)cc1Nc1ccc2c(c1)NC(=O)/C2=C\c1ccc[nH]1`, for which the Potency is 22.4 µM (active).

As to `COC(=O)c1cc(Cl)ccc1NS(=O)(=O)C(F)(F)F`, the activity (max response) is -0.552% (inactive).

Regarding `Brc1ccccc1-c1ccccc1`, the activity (max response) was 7.98% (inactive).

With `O=C(CCCCC(=O)Nc1c(I)cc(I)c(C(=O)O)c1I)Nc1c(I)cc(I)c(C(=O)O)c1I`, the activity (max response) is 10.3% (inactive).

Turning to `CCN1CCC[C@H]1CNC(=O)c1c(O)c(Cl)cc(Cl)c1OC`, the activity (max response) was 8.2% (inactive).

For `C=CCN1C[C@H](C(=O)N(CCCN(C)C)C(=O)NCC)C[C@@H]2c3cccc4[nH]cc(c34)C[C@H]21`, the activity (max response) is 3.88% (inactive).

Turning to `OC[C@]1(O)OC[C@@H](O)[C@H](O)[C@@H]1O`, the activity (max response) was 6.17% (inactive).

`NC(=O)N[C@@H](CCC(=O)O)C(=O)O`: the activity (max response) was 9.08% (inactive).

As to `Oc1c(Br)cc(Br)c2cccnc12`, the Potency is 4.61 µM (active).

On to `OC[C@H]1O[C@@H](Oc2ccc(O)cc2)[C@H](O)[C@@H](O)[C@@H]1O`, for which the activity (max response) is -0.0454% (inactive).

Regarding `CC1CCc2cc(F)cc3c(=O)c(C(=O)O)cn1c23` (stereo not given), the activity (max response) was 5.01% (inactive).

Take `CC(C)(Oc1ccc(Cl)cc1)C(=O)O`: the activity (max response) is -3.02% (inactive).

Regarding `C[C@@H]1CCN(C(=O)N2CCCC2)C[C@@H]1N(C)c1ncnc2[nH]ccc12`, the activity (max response) is 11.2% (inactive).

Take `CCCCCCCCCCCCCCC[C@H](O)[C@@H](N)CO`: the activity (max response) is 1.16% (inactive).

Consider `O=C(O)Cc1ccc2c(c1)C(=O)c1ccccc1CO2`, for which the activity (max response) was 11.3% (inactive).

On to `O=C(O)CCc1nc2ccccc2[nH]1`, for which the activity (max response) is 0.871% (inactive).

Regarding `CCN(CC)C(=O)C1CN2CCc3cc(OC)c(OC)cc3C2CC1OC(C)=O` (stereo not given), the activity (max response) is -2.45% (inactive).

In the case of `CCOC(=O)c1ccc(O)cc1`, the activity (max response) was 9.4% (inactive).

With `CCOC(N)=O`, the activity (max response) is 11.5% (inactive).

On to `NC(=O)CC[C@@H]1NC(=O)[C@H](Cc2ccccc2)NC(=O)[C@H](Cc2ccc(O)cc2)NC(=O)CCSSC[C@@H](C(=O)N2CCC[C@H]2C(=O)N[C@@H](CCCN=C(N)N)C(=O)NCC(N)=O)NC(=O)[C@H](CC(N)=O)NC1=O`, for which the activity (max response) was -1.25% (inactive).

Consider `O=c1[nH]c(=O)n([C@H]2O[C@H](CO)[C@@H](O)[C@@H]2O)cc1/C=C\Br`, for which the activity (max response) is -3.87% (inactive).

The values above are taken from PubChem BioAssay (NCATS).
